Assay results: PubChem BioAssay

Assay: small molecules captured by biotinylated probe aFGF10 – biochemical, small-molecule microarray, fluorescence 635/667, stem cell growth factor project, primary screen (AID 1071);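 note: score merges 667 nm spot intensity and signal to noise from triplicate slides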
Conditions: higher = more signal

Row | Structure (SMILES) | composite z-score
1 | O=C(O)C1=CC[C@H]2C(=O)N(c3ccccc3)C(=O)[C@@H]12 | 0.676
2 | C=CC[C@H](OC(=O)Nc1ccc(SC)cc1)c1ccc(O)c(F)c1 | -0.575
3 | COC(=O)C1(CC(C)C)C=C2C(=C(C)C(=O)C2C)CN1 (configuration not stated) | -0.302
4 | [N-]=[N+]=NCc1ccccc1C[C@]1(C(=O)N2CCCCC2)COC(c2ccc(OCCCO)cc2)=N1 | 1.01
5 | C=C[C@H](C)[C@@H](OC(=O)Nc1ccc(SC)cc1)c1ccc(OCCO)cc1 | 0.0044
6 | COC(=O)Cn1c(C(=O)N(C)C)cc2c1C[C@H]1CN(C(=O)c3ccccc3)[C@@](Cc3ccccc3)(C(=O)OC)[C@@H]21 | 0.0707
7 | O=C1c2ccccc2[C@](Cc2ccccc2I)(C(=O)NCCN2CCOCC2)[C@H](c2ccc(CO)cc2)N1Cc1ccccc1C(F)(F)F | 0.0371
8 | Cc1ccc(S[C@]2(C(=O)NCCN3CCOCC3)CC(=O)N(C(C)C)[C@@H]2c2ccc(CO)cc2I)cc1 | -0.11
9 | C=C(CCCC)C(=O)CC[C@H](OC(=O)c1ccccc1-c1ccccc1C(=O)O)c1cccc(OCCO)c1 | -0.416
10 | [N-]=[N+]=Nc1ccccc1C[C@@]1(C(=O)NCc2ccccc2)N=C(c2ccc(OCCCO)cc2)O[C@@H]1c1ccccc1 | 1.05
11 | C=CCNC(=O)[C@@H]1[C@H]2C(=O)O[C@H](c3ccccc3)[C@H](c3ccccc3)N2[C@H](c2ccc(OCCO)cc2)[C@@]12C(=O)Nc1ccc(C#CC3=CCCCC3)cc12 | 0.924
12 | CC(C)C[C@@H]1NC(=O)[C@H]2C[C@@H](C(=O)O)[C@@H](c3cccc(OCCO)c3)N2C1=O | -0.0367
